{"source": "PubChem BioAssay AID588335", "about": "(The Scripps Research Institute Molecular Screening Center, 2011)", "note": "Hit rate of the full screen: of about 360,000 compounds, about 4,500 (1.2%) were called active. Cut-off read from the data, not from the text of the source: active = inhibition above about 30%; inactive = the rest. Many of the other results were omitted from the sample, so actives are more common in it than they were."}
{"assay": "GDH-TPI coupling enzyme inhibitors, primary screen, artefact control for M. tuberculosis FBA inhibitor project, biochemical, absorbance, full deck (AID 588335);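 note: 0% = DMSO wells and 100% = wells lacking the enzyme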", "settings": "GDH-TPI coupled enzyme counterscreen, NADH absorbance; at 4.8 µM; hits give high values"}
{"molecule": "CCC(=O)c1ccc(OC(=O)/C=C/c2cc(OC)c(OC)c(OC)c2)cc1", "inhibition": "14.9% (inactive)"}
{"molecule": "Cc1ccc(-n2nc3cc(C)c(NC(=O)c4cccnc4)cc3n2)cc1", "inhibition": "15.4% (inactive)"}
{"molecule": "O=C(/C=C/c1ccc(Cl)c([N+](=O)[O-])c1)c1ccc(O)cc1", "inhibition": "40.7% (active)"}
{"molecule": "[O-][N+]12CCCCC1CCCC2CO", "note": "(stereo unspecified)", "inhibition": "-10.3% (inactive)"}
{"molecule": "O=C(CCc1ccc(S(=O)(=O)N2CCOCC2)cc1)OCC(=O)c1ccc(Br)cc1", "inhibition": "-6.33% (inactive)"}
{"molecule": "COc1ccc(/C=C2\\N=C3CCCN3C2=O)cc1", "inhibition": "45.7% (active)"}
{"molecule": "CCSc1nc2c(c(=O)[nH]1)C(c1cccnc1)C(C(=O)OC(C)C)=C(C)N2", "note": "(stereo unspecified)", "inhibition": "0.91% (inactive)"}
{"molecule": "Cc1ccc(-c2nnc(-n3nnc4ccccc43)c3ccccc23)cc1", "inhibition": "6.42% (inactive)"}
{"molecule": "N#CCCCn1c(O)c(N=NC(=O)C(O)c2ccccc2)c2ccccc21", "note": "(stereo unspecified)", "inhibition": "42% (active)"}
{"molecule": "COc1ccc(C=C2CCC3C(CCCC34OCCO4)C2=O)cc1", "note": "(stereo unspecified)", "inhibition": "25.5% (inactive)"}
{"molecule": "CSc1ncccc1C(=O)Nc1nc2ccc(F)cc2s1", "inhibition": "8.2% (inactive)"}
{"molecule": "NC(=O)Cn1cc(C(=O)c2ccccc2F)c2ccccc21", "inhibition": "1.25% (inactive)"}
{"molecule": "COc1cc(C(=S)NC2CCCCC2)ccc1O", "inhibition": "2.87% (inactive)"}
{"molecule": "CCOc1ccc(NC(=O)CSc2nc3ccccc3c(=O)n2Cc2cccs2)cc1", "inhibition": "6.55% (inactive)"}
{"molecule": "CCOc1ccc(C(=O)NCC(=O)N2CCCCCCC2)cc1OCC", "inhibition": "-2.14% (inactive)"}
{"molecule": "CC1(C)CC(=O)C(C2c3ccccc3S(=O)(=O)c3ccccc32)C(=O)C1", "inhibition": "3.51% (inactive)"}
{"molecule": "COc1ccccc1Oc1ccc(N/C=C2/CCCC2=O)cc1", "inhibition": "33.3% (active)"}
{"molecule": "COC(=O)c1sc(NC(=O)COC(=O)C2CCC2)c(C(=O)OC)c1C", "inhibition": "-0.7% (inactive)"}
{"molecule": "NS(=O)(=O)c1ccc(CNC(=O)c2ccc(Cl)cc2[N+](=O)[O-])cc1", "inhibition": "-1.13% (inactive)"}
{"molecule": "Cn1c(SCC(=O)Nc2ccc(Cl)cc2)nc(O)cc1=O", "inhibition": "4.39% (inactive)"}
{"molecule": "CCOc1ccc(C(C(=O)NCCOC)N(CCOC)C(=O)CCC(=O)Nc2ccccn2)cc1", "note": "(stereo unspecified)", "inhibition": "5.17% (inactive)"}
{"molecule": "COc1c(O)cc2oc(-c3ccc(O)c(O)c3)cc(=O)c2c1O", "inhibition": "22% (inactive)"}
{"molecule": "Cc1cc(=O)[nH]c(Nc2cccc(Br)c2)n1", "inhibition": "-6.37% (inactive)"}
{"molecule": "COc1ccc(CC2c3cc(OC)c(OC)cc3CC[N+]2(C)CCC(=O)OCCCCCOC(=O)CC[N+]2(C)CCc3cc(OC)c(OC)cc3C2Cc2ccc(OC)c(OC)c2)cc1OC", "note": "(stereo unspecified)", "inhibition": "-11.1% (inactive)"}
{"molecule": "CCOC(=O)c1c(C(C#N)C#N)cc(C)nc1C", "inhibition": "34.7% (active)"}
{"molecule": "Cc1cc(OC(=O)c2ccccc2)c([N+](=O)[O-])c(=O)[nH]1", "inhibition": "3.89% (inactive)"}
{"molecule": "Cc1onc(-c2ccccc2)c1-c1nnc(COC(=O)c2ccc(N(C)C)cc2)o1", "inhibition": "16.8% (inactive)"}
{"molecule": "O=C(NCCN1CCN(Cc2ccccc2)CC1)c1cc2c(=O)[nH]c3ccccc3c2s1", "inhibition": "24.2% (inactive)"}
{"molecule": "Cc1ccc(CNC(=O)CCNC(=O)Cn2ccc3ccccc3c2=O)cc1", "inhibition": "7.19% (inactive)"}
{"molecule": "COC(=O)c1cc(NC(=O)CC2C(=O)NCCN2C(=O)c2ccc(F)cc2)cc(C(=O)OC)c1", "note": "(stereo unspecified)", "inhibition": "3.86% (inactive)"}
{"molecule": "CC(C)Nc1ccc(-n2nc3ccccc3[n+]2[O-])cc1", "inhibition": "21.6% (inactive)"}
{"molecule": "O=C(NCc1cccnc1)c1cc(C2CCCN(C(=O)CCCc3ccccc3)C2)on1", "note": "(stereo unspecified)", "inhibition": "-5.31% (inactive)"}
{"molecule": "CCCCn1c(O)c(N=NC(=O)Cn2c(C(F)(F)F)nc3ccccc32)c2ccccc21", "inhibition": "-14.8% (inactive)"}
{"molecule": "COc1cccc(-n2c(SCC(=O)NC3CCCCC3)nc3n[nH]c(C)c3c2=N)c1", "inhibition": "0.37% (inactive)"}
{"molecule": "O=C(O)CCn1cc(/C=C/C(=O)c2ccc(Cl)cc2)c(-c2cccc(Br)c2)n1", "inhibition": "43.8% (active)"}
{"molecule": "O=C(CNC(=O)OCc1ccccc1)Oc1cc2oc(=O)cc(-c3ccccc3)c2cc1Cl", "inhibition": "31.2% (active)"}
{"molecule": "Cc1ccc(NN=Nc2nc3c([nH]2)c(=O)n(C)c(=O)n3C)cc1", "inhibition": "2.21% (inactive)"}
{"molecule": "O=C(NCCCN1CCN(c2ccc(F)cc2)CC1)Nc1ccc([N+](=O)[O-])cc1", "inhibition": "21.2% (inactive)"}
{"molecule": "CCN(CC)c1ccc(/C=N/NC(=O)CNC(=O)c2cccnc2)cc1", "inhibition": "33.1% (active)"}
{"molecule": "CC(C)(C)OC(=O)N/N=C/c1ccc(C(=O)O)cc1", "inhibition": "-4.41% (inactive)"}
{"molecule": "Cc1nc2ccc(S(=O)(=O)N(C)CC(=O)NC(C)c3ccccc3)cc2s1", "note": "(stereo unspecified)", "inhibition": "14.8% (inactive)"}
{"molecule": "Cc1noc(C)c1COc1ccc2ccc(=O)oc2c1", "inhibition": "6.47% (inactive)"}
{"molecule": "COc1ccc(-c2cc(=O)c3c(O)cc(O[C@@H]4O[C@H](CO[C@@H]5O[C@@H](C)[C@H](O)[C@@H](O)[C@H]5O)[C@@H](O)[C@H](O)[C@H]4O)cc3o2)cc1O", "inhibition": "37.8% (active)"}
{"molecule": "Cc1ccc(S(=O)(=O)N2CCOCC2)cc1C(=O)NC(=S)N(Cc1ccccc1)C(C)C", "inhibition": "-2.59% (inactive)"}
{"molecule": "O=C(Nc1ccc(OC(F)(F)F)cc1)c1ccc2c(c1)no[n+]2[O-]", "inhibition": "4.41% (inactive)"}
{"molecule": "CCOc1ccccc1-c1cc(C(=O)N/N=C(\\C)c2cccnc2)c2ccccc2n1", "inhibition": "19.2% (inactive)"}
{"molecule": "COc1cccc(NC(=O)CCc2nnc3ccc(N4CCC(C)CC4)nn23)c1", "inhibition": "3.45% (inactive)"}
{"molecule": "Cc1ccc(Cc2nnc(SCC(=O)Nc3ccc(C)cc3C)[nH]c2=O)cc1", "inhibition": "4.83% (inactive)"}
{"molecule": "N#Cc1ccc(Cn2cc(C(=O)c3ccco3)c3ccccc32)cc1", "inhibition": "31.5% (active)"}
{"molecule": "Cn1c(=O)[nH]c(=O)c2c1nc(NCCCn1ccnc1)n2Cc1cccc(Br)c1", "inhibition": "33.2% (active)"}
{"molecule": "Cn1c(=O)n(C)c2cc(/C=N/NC(=O)c3cccc(Br)c3)ccc21", "inhibition": "31.9% (active)"}
{"molecule": "O=C1C2C3C=CC(C4CC34)C2C(=O)N1/N=C/c1ccc(-c2ccccc2[N+](=O)[O-])o1", "note": "(stereo unspecified)", "inhibition": "50.6% (active)"}
{"molecule": "COc1ccc(-c2ccc(C(=O)NCCN3CCOCC3)c3occc23)c(C)c1", "inhibition": "-2.68% (inactive)"}
{"molecule": "CC1(C)CC(=O)c2sc(N)nc2C1", "inhibition": "20.2% (inactive)"}
{"molecule": "CC1(C)CC(=O)C2=C(C1)N=C1SCCC(=O)N1C2c1ccc(C(F)(F)F)cc1", "note": "(stereo unspecified)", "inhibition": "31% (active)"}
{"molecule": "CCOC(=O)N/N=C/c1cn(Cc2ccccc2Cl)c2ccccc12", "inhibition": "17% (inactive)"}
{"molecule": "NC(=O)CC(NC(=O)Cc1ccc(Br)cc1)c1ccc(NC2CC3CCC2C3)c([N+](=O)[O-])c1", "note": "(stereo unspecified)", "inhibition": "-1.99% (inactive)"}
{"molecule": "Cc1ccc(C(=O)N/N=C\\c2cc(Br)c(Br)o2)cn1", "inhibition": "9.96% (inactive)"}
{"molecule": "C[C@@H]1O[C@@H](OC[C@H]2O[C@@H](Oc3c(-c4ccc(O)cc4)oc4cc(O)cc(O)c4c3=O)[C@H](O)[C@@H](O)[C@@H]2O)[C@H](O)[C@H](O)[C@H]1O", "inhibition": "17.6% (inactive)"}
{"molecule": "CCCn1nc(NS(=O)(=O)c2ccc(F)cc2)c2cc3ccccc3nc21", "inhibition": "6.9% (inactive)"}
{"molecule": "CCn1nc(NC(=O)c2ccco2)c2cc3ccc(C)cc3nc21", "inhibition": "-4.08% (inactive)"}
{"molecule": "CC(c1ccco1)N(C(=O)c1ccc(S(=O)(=O)N2CCCCC2)cc1)c1ccccn1", "note": "(stereo unspecified)", "inhibition": "3.73% (inactive)"}
{"molecule": "O=C(O)c1ccc2c(=O)n3c(nc2c1)/C(=C/c1ccc(Cl)c([N+](=O)[O-])c1)CC3", "inhibition": "-3.69% (inactive)"}
{"molecule": "CCC(CC)C(=O)Nc1cccc(C(=O)N2CCCC2)c1", "inhibition": "2.12% (inactive)"}
{"molecule": "CN1C(c2ccc(F)cc2)=CS/C1=C(/C#N)c1nnc2n1-c1ccccc1SC2", "inhibition": "18.8% (inactive)"}
{"molecule": "COc1ccc2oc(C(=O)OCC(=O)N(CC(C)C)c3c(N)n(Cc4ccccc4)c(=O)[nH]c3=O)c(C)c2c1", "inhibition": "-3.6% (inactive)"}
{"molecule": "O=C(/C=C/Nc1ccccc1)c1cnc(-c2ccccc2)s1", "inhibition": "3.77% (inactive)"}
{"molecule": "O=C(N/N=C/c1c(O)n(C2CC2)c(=S)[nH]c1=O)c1ccccc1Cl", "inhibition": "40.6% (active)"}
{"molecule": "CCNC(=S)NNC(=O)c1ccc2ncccc2c1", "inhibition": "7.57% (inactive)"}
{"molecule": "COC(=O)c1cc(S(=O)(=O)N2CCC(C(N)=O)CC2)oc1C", "inhibition": "0.74% (inactive)"}
{"molecule": "Cc1ccc(NC(=O)c2cnc(SCC(=O)NCC3CCCO3)n(C)c2=O)cc1", "note": "(stereo unspecified)", "inhibition": "33.3% (active)"}
{"molecule": "CC(=CCOc1ccc2ccc(=O)oc2c1)C1=CC(=O)C(C)(C)O1", "inhibition": "32.7% (active)"}
{"molecule": "CC1(C)Cc2ccccc2-c2nnc(-c3cccc(O)c3)n21", "inhibition": "3.02% (inactive)"}
{"molecule": "COCc1ccc(C(=O)N2CCc3c([nH]c4ccccc34)C2c2ccccn2)s1", "note": "(stereo unspecified)", "inhibition": "-1.89% (inactive)"}
{"molecule": "C/C(=N/NC(=S)Nc1ccccc1)c1ccc2c(c1)OCO2", "inhibition": "12.9% (inactive)"}
{"molecule": "O=C(NCc1ccccc1Cl)C1CCC(CNc2c(N3CCCCC3)c(=O)c2=O)CC1", "note": "(stereo unspecified)", "inhibition": "4.69% (inactive)"}
{"molecule": "COc1ccc(-c2c(-c3cc(OC)cc(OC)c3)n(C)c3ccc(-c4ccn[nH]4)cc23)cc1", "inhibition": "10.2% (inactive)"}
{"molecule": "Cc1ccc(NC(=O)C(=O)NCc2ccco2)c(C)c1", "inhibition": "2.52% (inactive)"}
{"molecule": "CCN(CC)C(=O)C(C)N1c2cccc3cccc(c23)S1(=O)=O", "note": "(stereo unspecified)", "inhibition": "9.73% (inactive)"}
{"molecule": "CCOc1ccc(/C=N\\NC(=O)c2c(C)nc3cc(C)ccn23)cc1", "inhibition": "21.5% (inactive)"}
{"molecule": "CCN(CC(=O)NC(=O)NCc1ccccc1)Cc1nc2ccccc2c(=O)[nH]1", "inhibition": "-1.22% (inactive)"}
{"molecule": "COc1cc(NC(=O)C2=CC(c3ccc(C)cc3)=NS(=O)(=O)N2C)cc(OC)c1OC", "inhibition": "27.7% (inactive)"}
{"molecule": "CCC(=O)Nc1c(S(=O)(=O)c2ccccc2)c2nc3ccccc3nc2n1Cc1ccccc1", "inhibition": "27% (inactive)"}
{"molecule": "CCC(C)(C)c1ccc(Oc2ccc(NC(=O)COC(=O)C3=COCCO3)cc2)cc1", "inhibition": "-7.05% (inactive)"}
{"molecule": "CC1(C)CC(O)C(CCC(O)c2ccccc2)C(C)(C)N1", "note": "(stereo unspecified)", "inhibition": "11.8% (inactive)"}
{"molecule": "Cc1ccccc1N1CC(c2nc3ccccc3[nH]2)CC1=O", "note": "(stereo unspecified)", "inhibition": "2.42% (inactive)"}
{"molecule": "Cn1c(CC(=O)NNC(=O)c2ccccc2F)nc2ccccc21", "inhibition": "-6.69% (inactive)"}
{"molecule": "O=C(CN1CCCCCC1)Nc1c(Cl)cc(Cl)cc1Cl", "inhibition": "3.42% (inactive)"}
{"molecule": "COc1ccc(/C=C(\\NC(=O)c2ccccc2)C(=O)NCCN2CCOCC2)cc1OC", "inhibition": "14.8% (inactive)"}
{"molecule": "COc1cc(NC(=O)CCNC(=O)Cn2ccc3ccccc3c2=O)cc(OC)c1OC", "inhibition": "-1.5% (inactive)"}
{"molecule": "O=c1c2ccccc2c(-c2ccccc2)nn1-c1ccccn1", "inhibition": "1.89% (inactive)"}
